Compound activity: PubChem, several laboratories
Sampled rows, rich in hits. Any-hit rate of the full collection: about 3%.
TRPM1 prom inh: inhibitors of MITF-driven TRPM1 promoter in melanoma cells. SK-MEL-5 TRPM1 promoter luciferase, 24 h. inhibition, % at 12.5 µM. 0.83% of 330,000 active;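 active = mean inhibition across replicates of 60% or more, whatever share of single replicates reaches that level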
MITF TRPM1 HTS: activators of MITF-driven TRPM1 promoter activity in SK-MEL-5 cells | activation, % at 12.5 µM | SK-MEL-5 TRPM1-promoter luciferase, 24 h; % of positive control, neutral wells = 0 | 0.75% of 300,000 active;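 active = mean activation of at least 80% with every replicate also reaching 80%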;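 also: 0% = neutral control wells and 100% = parthenolide positive control wells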
TWEAK Fn14 block: inhibitors of TWEAK-Fn14 interaction signaling. AID 1159606. inhibition, % at 10 µM. 2% of 360,000 active. TWEAK-stimulated Fn14 reporter cells, luciferase luminescence, 8 h; in the data active = inhibition above about 50%
LGR2 antag: inhibitors of bursicon-induced Drosophila LGR2 receptor cAMP signaling; HEK293 LGR2, CRE-luciferase, bursicon-stimulated, 4 h; inhibition, % at 9.99 µM; 0.35% of 380,000 active; AID 720647;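 active = drop in luminescence signal, shown as inhibition above about 50% in the replicate tests, limit read from the data, passing the limit was not always enough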;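 also: agonist challenge used bursicon conditioned medium at about half maximal strength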
EBV LMP1 NFkB: reduces LMP1-driven NF-kappaB luciferase signal. LMP1-induced NF-kappaB luciferase reporter cells, luminescence. inhibition, % at 12.5 µM. AID 504558. 0.69% of 350,000 active; in the data active = inhibition above about 41%;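 also: 0% = neutral control wells and 100% = reference inhibitor control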
TROY signal inh: inhibitors of TROY-dependent NF-kB signaling. Q293 LMP1-TROYcd NF-kB luciferase reporter, 4 h. inhibition, % at 10 µM. 0.98% of 360,000 active. AID 1347056;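 active = compounds whose plate-normalised and pattern-corrected inhibition of the luciferase reporter signal at the single screening dose is 50% or more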
The depositor's hits bear a star; . = no result shown.

SMILES	TRPM1 prom inh	MITF TRPM1 HTS	TWEAK Fn14 block	LGR2 antag	EBV LMP1 NFkB	TROY signal inh
CN1C=C/C(=C\c2cc[n+](C)c3ccccc23)c2ccccc21	76.8*	-77.1	27.6	28.4	35.0	1.4
C[C@@H]1CCCCO[C@@H](CN(C)C)[C@@H](C)CN([C@@H](C)CO)C(=O)c2cc(NS(=O)(=O)c3ccccc3)ccc2O1	.	.	.	-0.9	.	.
COc1ccccc1-c1cnc2c(c1)C(=O)N([C@@H](C)CO)C[C@H](C)[C@H](CN(C)Cc1cccc(F)c1)O2	.	.	.	5.2	.	.
O=C(COC(=O)c1ccc[nH]c1=O)Nc1ccc(S(=O)(=O)N2CCCC2)cc1	5.3	-2.4	10.4	0.0	2.5	56.2*
CCCc1cc2c(=O)c(-c3ccccn3)coc2cc1OC	-113.6	116.0*	-3.3	.	-13.9	-82.5
O=C(C=Cc1ccccc1O)c1ccccc1O	24.8	-20.0	61.5*	-43.4	-13.9	7.8
Fc1ccccc1-c1nc(NC2CCCC2)c2ccccc2n1	-0.9	-1.3	36.0	-5.2	-3.0	11.7
CC(=O)C1=C(c2cccc([N+](=O)[O-])c2)N(C(C)=O)n2c(C)nnc2S1	0.0	0.1	59.9*	7.2	-2.1	-5.3
CC(/C=N/NC(=O)Cc1cccn1C)=C\c1ccccc1	-40.8	50.8	-16.9	-61.8	2.8	-15.5
O=C(Nc1ccc2c(c1)[C@@H]1C[C@H](CC(=O)N3CCCCC3)O[C@@H](CO)[C@@H]1O2)c1ccc2c(c1)OCO2	.	.	.	0.4	.	.
O=C(NCCN1CCCCC1)[C@H]1N[C@H]2c3ccc(-c4ccncc4)c(=O)n3C[C@H]2[C@@H]1CO	.	.	.	-14.5	.	.
CN(/C=C/c1c([N+](=O)[O-])c(=O)n(C)c(=O)n1C)c1ccccc1	8.4	-12.6	-12.1	4.2	3.2	7.0
CC(C)c1ccc(OCc2cccc(C(=O)N/N=C/c3cccnc3)c2)cc1	2.2	1.2	-12.9	45.4	62.5*	-7.2
O=C(NC(Cc1c[nH]c2ccccc12)C(=O)Nc1ccc(F)c([N+](=O)[O-])c1)c1cccs1 (stereo unspecified)	-7.7	5.9	-8.8	17.0	50.3*	-19.8
COc1ccccc1NC(=O)c1ccc(-c2ccccc2[N+](=O)[O-])o1	-94.6	94.4*	-18.5	-64.0	-15.6	-53.6
COc1ccc2c3c(n(C)c2c1)[C@H](CO)N(Cc1ccncc1)CC31CN(C(=O)C2CCC2)C1	.	.	.	7.0	.	.
COc1ccc(Cl)cc1C(=O)Nc1nc2ccccc2[nH]1	53.5	-51.1	95.2*	79.4*	17.7	70.6*
CCN(CC)c1ccc(CNc2ccc3c(c2)ncn3CC)cc1	.	.	.	11.5	.	.
O=C1C=CC(=O)N1c1ccc2c(c1)C(NC(=O)C(F)(F)F)c1ccccc1-2 (stereo unspecified)	86.1*	-84.5	16.1	8.8	-4.8	-1.4
Cc1ccc(S(=O)(=O)N(C)C[C@H]2OCCCC[C@H](C)Oc3ccc(NC(=O)Nc4ccccc4)cc3C(=O)N([C@@H](C)CO)C[C@@H]2C)cc1	.	.	.	-59.8	.	.
O=C(Nc1ccc(F)cc1)Nc1ccc2c(c1)OCO2	-100.3	104.4*	-20.6	-82.2	-18.5	-71.4
Nc1nc(SCc2ccccc2)c2[nH]cnc2n1	-8.2	8.0	8.9	-11.1	4.0	7.2
Cn1nnnc1SCC(=O)Nc1nc2c(s1)CCCC2	-98.4	93.1*	28.6	.	-3.1	-7.2
Cc1ccc(C(C)C)c(OCc2nn(CC(=O)c3ccc(OC(F)F)cc3)c3[n+]2CCCCC3)c1	102.3*	-101.1	34.9	.	10.6	48.1
COCC(=O)Nc1ccc2c(c1)OC[C@@H](C)N(Cc1cccnc1)C[C@H](C)[C@H](OC)CN(C)C2=O	.	.	.	-9.2	.	.
SMILES	TRPM1 prom inh	MITF TRPM1 HTS	TWEAK Fn14 block	LGR2 antag	EBV LMP1 NFkB	TROY signal inh
CC(c1ccccc1)N1C(=O)c2cccnc2C1=O (stereo unspecified)	-2.1	2.0	4.4	1.8	2.3	14.3
CSC1=C(C#N)C(c2ccccc2Cl)C2=C(N1)c1ccccc1C2=O (stereo unspecified)	18.9	.	-22.3	.	4.2	-12.1
O=C(Nc1ccc(C(=O)c2ccc(C(=O)O)c(C(=O)O)c2)cc1)c1ccccc1	-0.9	.	3.3	14.4	4.6	4.1
O=C(C[C@H]1C=C[C@@H](NC(=O)CN2CCOCC2)[C@H](CO)O1)NC1CCCCC1	.	.	.	7.7	.	.
Clc1ccc(CSc2ncnc3c2ncn3C2CCCCO2)cc1 (stereo unspecified)	-34.0	37.4	-0.3	-43.7	-11.8	3.3
CCCCOc1ccc(-c2ncc(Cl)cn2)cc1	-101.0	105.1*	-2.2	-45.8	-52.8	-50.4
COc1ccc2nc(N=Nc3ccc(O)c4ccccc34)sc2c1	74.9*	-76.3	37.9	.	0.7	18.4
C[C@@H]1CN([C@@H](C)CO)C(=O)c2cc(-c3cccnc3)cnc2O[C@@H]1CN(C)C(=O)Cc1cccnc1	.	.	.	-6.0	.	.
O=C(O)c1ccc(N/N=C/c2ccc3c(c2)OCO3)cc1	83.4*	-81.9	102.0*	101.5*	64.8*	82.2*
CC(C)(C)c1ccc2c(c1)C(=O)c1ccccc1C2=O	11.4	-6.1	41.4	-55.9	-40.5	52.5*
COC(=O)c1c(NC(=O)C2CC=CCC2C(=O)O)sc2c1CCCCC2 (stereo unspecified)	8.2	-7.2	96.4*	-1.1	-1.6	1.9
O=C(CC(F)(F)F)N1C[C@H]2[C@@H](c3ccccc31)[C@H](CO)N2C(=O)C1CCCC1	.	.	.	-5.2	.	.
COc1cc(S(=O)(=O)N2CCCCC2)c(OC)cc1Br	0.1	-2.6	0.7	5.5	-3.0	0.2
O=C(O)c1ccc(N/N=C/c2cc3cc4c(cc3nc2Cl)OCCO4)cc1	-6.6	13.7	30.4	60.0*	42.2*	-15.8
CN1CCN(c2ncnc3c2cnn3-c2ccc(Cl)cc2)CC1	-2.0	1.5	75.9*	5.5	16.8	80.3*
CC(=O)Nc1sc2c(c1C#N)CCCCC2	-1.4	0.1	18.9	.	-11.9	15.1
COc1cccc(/C=N\NC(=O)c2ccc(C)nc2)c1	-0.3	1.9	-7.5	-1.7	86.1*	-19.0
Cc1ccc(S(=O)(=O)N(C)C[C@H]2Oc3ccc(NC(=O)c4ccncc4)cc3CC(=O)N([C@@H](C)CO)C[C@H]2C)cc1	.	.	.	-13.5	.	.
O=C(C[C@H]1CC[C@@H]2[C@H](COC[C@H](O)CN2S(=O)(=O)c2cccc(Cl)c2)O1)Nc1ccccc1	.	.	.	2.5	.	.
C=C1CCC[C@]2(C)C[C@H]3OC(=O)C(CNC(C)CC)[C@H]3CC12 (stereo partly specified)	-4.2	4.2	3.7	5.0	-4.4	-13.9
Cc1ccc(NC(=O)Nc2ccc(F)c(Cl)c2)cc1	-68.2	65.4	24.0	-66.9	-9.8	0.8
